The target in the assay is Thioredoxin reductase 1, cytoplasmic (Rattus norvegicus) (UniProt O89049). The assay is described as follows: qHTS Assay for Inhibitors of Mammalian Selenoprotein Thioredoxin Reductase 1 (TrxR1): Hit Validation in Primary Screen. The settings on record: recombinant TrxR1, NADPH fluorescence consumption, selenite substrate. From the text:
The selenoprotein thioredoxin reductase (TrxR; EC 1.8.1.9) is a FAD containing homodimeric pyridine nucleotide-disulfide oxidoreductase with many cellular roles. Together with NADPH and its prime substrate thioredoxin (Trx), the enzyme forms the core of the Trx system. The mammalian Trx system exerts a wide spectrum of functions including redox regulation, antioxidant defense, regulation of transcription factors as well as support of cell growth and replication. Many of these functions involve the reduction of Trx, which may subsequently reduce a number of different substrates including ribonucleotide reductase, peroxiredoxins or NFkB. […]
Assay protocol: 2 uL of reagents (buffer in column 4 as negative control and 90 nM rTrxR1 in columns 1-3 and 5-48) were dispensed into Greiner black solid-bottom 1,536-well assay plates, followed by 1 uL of NADPH (400 uM final concentration) to each well. […] The plate was immediately transferred to a ViewLux high-throughput CCD imager (PerkinElmer), wherein kinetic measurements of NADPH fluorescence (Ex 340 nm, Em 450 nm) were acquired (8 minute kinetic read). Read 1 was utilized to assess the capacity of a compound to serve as an rTrxR1 substrate, i.e. a decrease in NADPH fluorescence compared to the no-compound background is an indication of a substrate behavior for that particular compound. […]
Background: In qHTS, concentration-response curves come from the screen itself.

Some of the results follow. Records with an inconclusive call do not appear. Active and inactive are the calls of the source. The call rests on the fitted dose curve; in most records, active means well fitted inhibition curve with a large enough effect; inconclusive means small, poorly fitted or top-dose-only effect; inactive means flat fitted curve, though single readings scatter.

Thioredoxin reductase 1, cytoplasmic (Rattus norvegicus), sequence (O89049 whole entry, looked up): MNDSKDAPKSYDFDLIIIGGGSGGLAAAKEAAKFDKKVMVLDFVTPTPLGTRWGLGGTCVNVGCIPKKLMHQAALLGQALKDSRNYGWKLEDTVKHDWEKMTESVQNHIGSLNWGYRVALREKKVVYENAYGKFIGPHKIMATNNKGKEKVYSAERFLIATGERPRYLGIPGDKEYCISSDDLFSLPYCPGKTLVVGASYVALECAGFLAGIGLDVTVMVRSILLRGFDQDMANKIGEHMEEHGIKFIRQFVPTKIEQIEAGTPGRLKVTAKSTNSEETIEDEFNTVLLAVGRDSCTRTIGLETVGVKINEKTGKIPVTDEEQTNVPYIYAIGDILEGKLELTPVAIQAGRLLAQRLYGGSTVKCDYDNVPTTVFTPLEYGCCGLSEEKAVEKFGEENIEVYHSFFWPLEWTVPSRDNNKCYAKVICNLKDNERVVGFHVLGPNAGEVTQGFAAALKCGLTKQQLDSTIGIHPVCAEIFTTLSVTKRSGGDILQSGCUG

As to `COc1ccc(-c2nc(CS(=O)CC(=O)N3CCC4(CC3)OCCO4)c(C)o2)cc1` (stereo unspecified), the Potency was 7.52 µM (active).

The record behind these values is PubChem BioAssay AID652023 (National Center for Advancing Translational Sciences (NCATS), 2013).
